According to PubChem BioAssay AID524 (The Scripps Research Institute Molecular Screening Center, 2006):
About 95 (0.1%) of roughly 65,000 compounds were called active. Only a selection was taken, and actives are over-represented in it overall. Unmarked numbers belong to inactive results.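 How the source made its calls: active means inhibition above the screen-wide mean inhibition plus 3 SD (cut at about 21% in these data); inactive means the rest.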

molecular target: cAMP-dependent protein kinase catalytic subunit alpha (Homo sapiens) (UniProt P17612); assay: PKA catalytic subunit kinase inhibition – biochemical, ATP-depletion luminescence, Kemptide substrate, primary screen (AID 524); settings: PKA Kemptide phosphorylation, Kinase-Glo ATP luminescence; at 6 µM; stronger effect = higher value

Compared with CCOC(=O)c1ccc(N2C(=O)CC(Sc3nc(O)c(CC)c(=O)[nH]3)C2=O)cc1 (stereo not given), CCCc1nc2ccccc2c(=O)n1NC(=O)c1c(O)c2ccccc2[nH]c1=O is higher in inhibition: 7.3% for the first, 7.9% for the second.

Compared with CC(=O)Nc1cccc(NC(=O)c2c(-c3ccccc3)noc2C)c1, COc1ccc2[nH]c(=O)c(CN(CC3CCCO3)C(=O)Nc3ccccc3)cc2c1 (stereo not given) is higher in inhibition: -5.3% for the first, -4.5% for the second.

Going from Cc1nnc(SCC(=O)NCc2cccs2)[nH]c1=O to CCOC(=O)c1c(NC(=O)CSc2nnc(C)c(=O)[nH]2)sc2c1CCC2, the inhibition falls from 12.3% to 0.8%.

Going from Cc1nc(SC(C)C)[nH]c(=O)c1Cc1ccccc1 to Cc1cccc(-n2c(Cc3cc(=O)[nH]c(=O)[nH]3)nnc2SC(C)C)c1, the inhibition falls from 5.4% to -8.8%.

Going from COc1cccc(-n2cc(C(=O)O)c3ccccc3c2=O)c1 to O=C(Oc1ccccc1)c1ccc2nccnc2c1, the inhibition rises from 12.3% to 18.8%.

Going from COc1cccc(Nc2nnc(SCC(=O)N3CC(C)OC(C)C3)s2)c1 (stereo not given) to CCOc1ccccc1Nc1nnc(SCc2ccc(C(=O)OC)o2)s1, the inhibition falls from 6% to 4.4%.

First: CC(=O)NC1CC2CCCC(C1)N2CC(=O)Nc1ccccc1 (stereo not given)
Second: COc1ccccc1CNC(=O)C1CCN(S(C)(=O)=O)CC1
The inhibition of the first is higher: 6% for the first, 4.6% for the second.

First: O=C(NCC1CCCO1)C(C(=O)c1ccccc1)n1cc(Cl)ccc1=O (stereo not given)
Second: Cc1ccc(S(=O)(=O)N2CCC(C(=O)N[C@@H](C)C(=O)NCc3ccccc3)CC2)cc1
The inhibition of the first is higher: 1.8% for the first, 1.2% for the second.

Going from Cc1nc2ccc(S(=O)(=O)NCC(=O)NCCN3CCCCC3C)cc2s1 (stereo not given) to O=C(Nc1nc2cc3c(cc2s1)OCCO3)c1cccc(S(=O)(=O)N2CCOCC2)c1, the inhibition rises from -5.1% to 6.2%.

Compared with CCOC(=O)CN1C(=O)C(O)(CC(=O)c2ccccn2)c2ccccc21 (stereo not given), CCOC(=O)CN1CC23C=CC(O2)C(C(=O)Nc2ccc(F)cc2)C3C1=O (stereo not given) is lower in inhibition: 10.4% for the first, 2.5% for the second.

Going from CCOc1ccc(C(=O)Nc2cc(OC)ccc2OC)cc1 to CCOc1ccccc1Oc1cn[nH]c1-c1ccc(OC)cc1O, the inhibition falls from -1.4% to -1.5%.

Going from CC1(C)CC(=O)C(C=NCc2cccnc2)=C(O)C1 to O=S(=O)(NCc1cccnc1)c1ccc(Br)s1, the inhibition falls from 7% to -2.9%.

First: CCCCCCOC(=O)NCC(O)c1ccccc1 (stereo not given)
Second: CCCCCN(C(=O)NC(=O)Nc1ccccc1OC)S(C)(=O)=O
The inhibition of the first is lower: 3.5% for the first, 8.1% for the second.

First: Cc1cc(NC(=O)c2cccc(N3C(=O)CCC3=O)c2)no1
Second: CC(=O)Nc1cc2ccc(OC(C)=O)cc2oc1=O
The inhibition of the first is lower: -4% for the first, 5.7% for the second.

First: COc1ccc2nc(NC(=O)c3ccc(Br)s3)sc2c1
Second: CC(=O)Oc1ccc(C(=O)Nc2nccs2)cc1
The inhibition of the first is lower: -4.9% for the first, -2.3% for the second.

Compared with COc1cc(Cl)c(S(=O)(=O)n2cnc(C)c2)cc1Cl, CCOCC(=O)Nc1cc(OC)c(Cl)cc1OC is higher in inhibition: 4.9% for the first, 5.6% for the second.

First: CN(Cc1ccccc1)c1nc2c(c(=O)[nH]c(=O)n2C)n1CCSc1nc2ccccc2[nH]1
Second: CCCCOc1ccccc1/C=c1/sc2nc(-c3oc4ccccc4c3C)nn2c1=O
The inhibition of the first is higher: 2.7% for the first, 2% for the second.

Going from c1ccc(-c2oc3ncnc(N4CCOCC4)c3c2-c2ccccc2)cc1 to COc1ccccc1N1CCN(C(=O)c2cn(-c3ccccc3)nc2-c2cccnc2)CC1, the inhibition falls from 7.5% to -9.3%.

First: CN1CCCc2cc(C#N)c(=O)[nH]c21
Second: CCOC(=O)N1CCN(CC(=O)c2c(C)[nH]c3ccccc23)CC1
The inhibition of the first is higher: 11.8% for the first, -3.4% for the second.

Compared with Cc1ccccc1-n1c(SCC(=O)NCc2cccs2)nnc1-c1ccncc1, Cc1ccccc1-n1nnc2c(=O)oc3ccccc3c21 is lower in inhibition: 11.7% for the first, 7.5% for the second.

Compared with O=C(CSc1nc2ncccc2[nH]1)Nc1ccc2c(c1)OCCO2, O=S(=O)(Nc1nccs1)c1ccc2c(c1)OCCO2 is higher in inhibition: -9.5% for the first, 6.4% for the second.

Going from CCOC(=O)C1CCN(C(=O)C2CCN(S(=O)(=O)CC)CC2)CC1 to O=S(=O)(c1cccc(S(=O)(=O)N2CCC(n3nnc4ccccc43)CC2)c1)N1CCCCC1, the inhibition rises from 0.3% to 8.1%.

Compared with O=C(O)COc1nsnc1N1CCOCC1, CCn1ncc(C2=NOC(C(=O)N3CCN(c4ccccc4)CC3)C2)c1C (stereo not given) is higher in inhibition: -0.4% for the first, 11.5% for the second.

First: CCOC(=O)c1sc(NC(=O)CSc2nnc(-c3ccco3)o2)c(C(=O)OCC)c1C
Second: Cc1ccc(-c2nc(COC(=O)c3c(C)noc3C)cs2)cc1
The inhibition of the first is lower: -4.6% for the first, 0.5% for the second.

First: COC(=O)CCSc1nccn1Cc1ccccc1
Second: COC(=O)c1ccc(NC(=O)c2ccco2)cc1
The inhibition of the first is higher: 1.3% for the first, -3.7% for the second.

Going from CN1C(=O)CC(N2CCN(c3ccccn3)CC2)C1=O (stereo not given) to CCn1c(=O)cc(OCC(=O)NCCCN2CCN(c3cccc(Cl)c3)CC2)c2ccccc21, the inhibition rises from 0.2% to 9.2%.

Compared with COC(CCN(C)C)(c1ccccc1)c1ccccc1, CN(CCc1ccccn1)S(=O)(=O)c1ccc2c3c(cccc13)C(=O)N2 is lower in inhibition: 9.3% for the first, 4.5% for the second.

First: O=C(Nc1cnccn1)c1cccnc1
Second: O=C(NCc1ccc(Cl)cc1)c1cc2c(nc3sccn32)s1
The inhibition of the first is higher: 9% for the first, 2.8% for the second.

Compared with COc1cc(-n2c(C)nc3cc(C(=O)NCc4ccco4)ccc32)cc(OC)c1OC, CCOc1nc(-c2ccc(OC)cc2)ccc1-c1noc(-c2cc(OC)c(OC)c(OC)c2)n1 is lower in inhibition: 5.2% for the first, -0.3% for the second.

Compared with Cc1cccc(OCc2nnc(SCc3nc4cc(C(F)(F)F)ccc4c(=O)[nH]3)o2)c1, CCn1cc(C(=O)NCC2COc3ccccc3O2)c2cc(OC)c(OC)cc2c1=O (stereo not given) is lower in inhibition: 3.4% for the first, 2.4% for the second.

Compared with COc1ccc(C2/C(=C(/O)c3ccc(OC(C)C)cc3)C(=O)C(=O)N2CCCN2CCOCC2)cc1 (stereo not given), CC(C)(C)NC(=O)C(c1ccco1)N(Cc1ccc2c(c1)OCO2)C(=O)Cn1nnc2ccccc21 (stereo not given) is lower in inhibition: 3.6% for the first, -2.7% for the second.

First: CN1CCc2c(sc3c2c(NCc2ccco2)nc2nnnn23)C1
Second: Nc1nnc(SCCN2C(=O)c3ccccc3S2(=O)=O)s1
The inhibition of the first is lower: 4.3% for the first, 6.6% for the second.

Compared with COc1ccc(N=Cc2c(O)[nH]c3ccccc23)cc1OC, CCOC(=O)C(CC)Sc1ncnc2c1nnn2-c1ccc(F)cc1 (stereo not given) is higher in inhibition: 9.6% for the first, 11.3% for the second.

First: CC1(C)C2CCC1(C)C(OC(=O)CCn1ccnc1)C2 (stereo not given)
Second: CC1(C)Cc2cccc(OCC(=O)Nc3nccs3)c2O1
The inhibition of the first is lower: 7.3% for the first, 9.4% for the second.

Compared with CCc1ccc(CCC(=O)Nc2ccc(S(N)(=O)=O)cc2)o1, Cc1ccc(-n2nc3c(c2NC(=O)CCC2CCCCC2)CS(=O)C3)cc1 (stereo not given) is lower in inhibition: -0.9% for the first, -4.5% for the second.

Going from CCN1CCN(c2ncnc3c2oc2nc(C)c4c(c23)CC(C)(C)OC4)CC1 to Cc1cc(C)c2nc(SCCC#N)nc(C)c2c1, the inhibition rises from 0.2% to 5.1%.

First: CC(C)(C)c1ccc(C(=O)CSc2ncn[nH]2)cc1
Second: O=C(NCc1ccc2c(c1)OCO2)c1cc2c(s1)CS(=O)(=O)C2
The inhibition of the first is higher: 7.8% for the first, 5.5% for the second.

CCC(C)n1[nH]c(=O)cc1N (stereo not given) showed an inhibition of -5.4%.
